Screening data from PubChem BioAssay.
In the library only some 3.6% were active in any assay of this set; here they are far more common.
mHTT-CaM PPI inh: mHTT-calmodulin interaction abrogation | AlphaScreen His-mHTT/GST-CaM binding, luminescence | inhibition, % at 15 µM | P42858 | 190,000 tested, 3.6% active | AID 1671202;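 note: 0% = both proteins with DMSO and 100% = one protein alone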
Pf apPOL block: Pf-apPOL DNA polymerase inhibition. Recombinant Pf-apPOL, molecular beacon fluorescence, 1.5 h. inhibition, % at 10 µM. 210,000 tested, 0.25% active
* hit, by the source's call; · = not tested or not shown. Cut-off read from the data, not from the text of the source: active = inhibition above about 50%; inactive = the rest.

SMILES	mHTT-CaM PPI inh	Pf apPOL block
CN(C(=O)/C=C/c1ccc2c(c1)OCO2)C(C(=O)Nc1ccc2c(c1)OCO2)c1ccccc1 (stereo not drawn)	42	-6
O=c1[nH]c(SCc2ccccc2Cl)nc2c1CN(Cc1ccccc1)CC2	1	-2
CCOc1ccc(C2C(C#N)=C(C(C#N)C#N)NC(O)(C3CC3)C2[n+]2ccc(C)cc2)cc1 (stereo not drawn)	17	-3
O=S(=O)(NC1CC2CCC1C2)c1cc(Cl)ccc1Cl (stereo not drawn)	-18	-5
Cc1ccc(Nc2nc(-c3ccccc3)cs2)cc1	64*	-9
COc1ccc2cc3cc(C(=O)Nc4cccc(Cl)c4)oc3nc2c1	4	12
CN1/C(=C\C(C[N+](=O)[O-])c2ccc3c(c2)OCO3)C(C)(C)c2ccccc21 (stereo not drawn)	83*	-17
Cn1cnc2c1CN(CC(=O)NCc1cccc(C(F)(F)F)c1)CC2	68*	-6
COc1ccc(Br)c(C(=O)N2CC(c3nc(-c4cccs4)no3)C2)c1	-10	-15
Cc1ccc(S(=O)(=O)Nc2ccc3oc4ccccc4c3c2)cc1[N+](=O)[O-]	97*	-2
CCOc1ccc2sc(C=NCc3ccc(OC)cc3)c(O)c2c1	55*	0
O=C(Cn1c(-c2ccccc2F)nc2ccccc2c1=O)Nc1ccc(F)c(Cl)c1	91*	-1
Cn1ncc(Cl)c1C(=O)NN	-11	·
CCc1ccc(NC(=O)C2CC(=O)N(CCc3c[nH]c4ccc(F)cc34)C2)cc1 (stereo not drawn)	57*	-2
N#C/C(=C\c1ccc(Br)cc1)c1nc(C2CC2)cs1	-41	-3
CCN1CCN(c2nc(C3CC3)nc3sc4c(c23)CCCC4)CC1	2	3
COc1cccc(C(Nc2ccccn2)c2ccc3ccc(C)nc3c2O)c1OC (stereo not drawn)	69*	-30
CC(=O)Nc1ccc(C(=O)Nc2ccccc2C)cc1	6	-8
Cc1ccc(CN2CCN(C(=O)C3CCc4nc(N5CCCC5)ncc4C3)CC2)cc1C (stereo not drawn)	27	0
O=C(NCCc1csc(-c2cccs2)n1)C1CCN(C(=O)c2cccc(F)c2)CC1	2	-3
CCOc1cc(-c2ccc(O)c(O)c2)cc(=O)c2c(C)oc(C)c12	47	-3
CN(CCNC(=O)c1cc(-c2cccnc2)nc2ccccc12)Cc1ccccc1	9	-15
COCCn1c(C2CCN(C(=O)Nc3ccc(C)cc3C)C2)nc2cccnc21 (stereo not drawn)	2	-6
Cc1ccc(NC(=O)N2CCCC(CCC(=O)N3CCOCC3)C2)cc1 (stereo not drawn)	1	-6
Nc1c(C(=O)Nc2ccc(S(N)(=O)=O)cc2)sc2nc3c(cc12)CCCC3	17	-2
SMILES	mHTT-CaM PPI inh	Pf apPOL block
O=C(Nc1ccc(F)c(Cl)c1)c1cc(S(=O)(=O)NCCc2ccccc2)ccc1F	76*	-6
Cc1ccnc(NC(=O)Nc2ccc(F)cc2)c1	-1	-8
CCOc1ccc(NC(NC(=O)c2cccs2)C(=O)c2ccccc2)cc1 (stereo not drawn)	56*	-1
c1ccc(C(c2c[nH]c3ccccc23)c2c[nH]c3ccccc23)nc1	74*	-10
Cc1ccc(C(=O)O)cc1-c1ccc(/C=C/[N+](=O)[O-])o1	30	8
CCCC(=O)N1CCc2c(c(C(=O)NCc3ccc(Cl)cc3)nn2C)C1	84*	-10
Cc1ccc([C@H]2C[C@@H](O)[C@H](n3cc(C4CC4)nn3)CN2Cc2cccs2)cc1	-4	-1
CC(C)(Oc1ccc(Cl)cc1)C(=O)N1CCN(c2ccc(F)cc2)CC1	94*	-2
CCCCN1CCN(C(=O)CC2CCN(c3ccnc(NC)n3)CC2)CC1	-1	-3
O=C1CCCC(O)=C1C(C#Cc1ccccc1)C1=C(O)CCCC1=O	87*	-2
O=C(CSc1nnc(COc2ccc3c(c2)CCCC3)o1)NCc1ccccc1	0	95*
CN1C(=CC=Cc2cc[n+](CCO)c3ccccc23)Sc2ccccc21	95*	78*
COc1ccc(N2CCN(Cc3ccc(F)cc3)C(C)C2=O)c(OC)c1 (stereo not drawn)	17	-1
Cc1ccc(F)cc1S(=O)(=O)N1CCCC(C)(C(=O)NCc2ccc(F)cc2)C1 (stereo not drawn)	8	-6
O=C(Nc1ccc([N+](=O)[O-])cc1)N1CCN(c2ccccn2)CC1	0	2
CCOc1ccccc1C(=O)N1CCCC(COc2ccc(C(=O)N3CCCC3)cc2)C1 (stereo not drawn)	3	18
COc1cccc(N2COc3cc(C)c(Cl)c(C)c3C2)c1	98*	-4
Cc1cccc(N2CCN(C(=O)c3ccc(N4CCNC(c5ccccc5)C4)nc3)CC2)c1 (stereo not drawn)	65*	-4
CSc1ccccc1NS(=O)(=O)c1cc2c(s1)CCN(C(=O)C1CC1)C2	10	-3
CC(=O)N1CCN(c2nc(C)nc(C)c2Cc2ccc(Cl)cc2)CC1	-2	-3
O=C(CSc1nnc(N2CCN(c3ccccc3)CC2)s1)c1ccc(Cl)cc1	-11	-2
O=C(NCc1ccccc1)NCC1(O)CCCC1	-19	-1
O=C1C2C(c3cccc(/C=C/c4ccccc4)c3)CC=CC2C(c2ccc(C(F)(F)F)cc2)N1Cc1ccccc1 (stereo not drawn)	-3	-4
CNC(=O)N1CCc2[nH]cnc2C1c1ccccn1 (stereo not drawn)	94*	-8
CCOc1ccc2sc(C=NCc3ccc(F)cc3)c(O)c2c1	45	2
SMILES	mHTT-CaM PPI inh	Pf apPOL block
CCC(=O)N1c2ccccc2N(S(=O)(=O)c2ccc(C)cc2)C1c1ccc(N(C)C)cc1 (stereo not drawn)	53*	4
CC1(C)Oc2ccccc2C2CC(c3cccs3)=NN21 (stereo not drawn)	50	-5
CC(C)NC(=O)c1ccc(OCC2CCN(C(=O)c3ccc(F)c(Cl)c3)CC2)cc1	44	1
O=C(c1cc(C(F)(F)F)cc(C(F)(F)F)c1)c1ccccc1C(=O)N1CCOCC1	·	-2
COc1ccc(CCNC(=O)Cn2cc3c(n2)CCCCC3)cc1OC	0	-3
Cc1nc(C2CCCN(Cc3cccc4[nH]ccc34)C2)n[nH]1 (stereo not drawn)	18	-7
CC1=NN(c2ccccc2)C(=O)/C1=C/c1ccc(Br)s1	46	2
Cc1ccccc1/C=C1/SC(N2CCOCC2)=NC1=O	-1	-4
Cc1ccc(-n2c(N3CCC(C(=O)NCCC(C)C)CC3)nc3ccsc3c2=O)cc1	10	-4
Cc1ccc(NS(=O)(=O)c2ccccc2[N+](=O)[O-])cc1C	12	51*
CCOc1nccnc1NC1CCN(C(=O)c2cnccn2)CC1	3	-1
Cc1ccc(N(C)S(=O)(=O)c2ccc3[nH]cc(C(=O)N4CCC(C)CC4)c(=O)c3c2)cc1C	32	-21
Cc1ccc(OCC(=O)Nc2ccc(N3CCCC3)cc2)cc1C	99*	4
O=C(COc1ccccc1)N1CCN(c2nc(CN3CCCC3)cs2)CC1	3	-7
CCOc1nc(NCCN2CCOCC2)nc(Nc2ccc(I)cc2)n1	57*	6
